Laboratory results from PubChem BioAssay (Tox21).
Records with an inconclusive call do not appear. Activity calls are given as the source filed them. The call rests on the fitted dose curve; in most records, active means well fitted cell-killing curve with a large enough effect in the repeat runs; inconclusive means weak or mixed curves, or effect the other way; inactive means flat fitted curve, though single readings scatter.

Experiment: qHTS assay to identify small molecule antagonists of the androgen receptor (AR) signaling pathway using the MDA cell line - cell viability counter screen (AID 743041; further: nearly all actives have a fitted effect of over 45% in size)
Details: MDA-kb2 viability, CellTiter-Fluor, 16 h, cells co-treated with R1881 androgen agonist; series mostly up to 70.3 µM; viability change, negative = cytotoxic: at the top concentration
Outline: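 Compound exposure lasted 16 h at 37C in MDA-kb2 AR-luc cells stimulated with R1881. Protease-based CellTiter-Fluor reagent was applied for the final 30 min and fluorescence measured.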
On the % scale 0 is the no-effect control and ±100 the full control effect; potency means the concentration at half of the fitted maximal effect.

**Q.** Which “viability change, negative = cytotoxic” value does the source give for `CC(=O)c1ccccc1O` here?
**A.** -6.14% (inactive)

**Q.** With `CC(=O)CC(C)C` as the molecule, how does the “viability change, negative = cytotoxic” value read?
**A.** -1.72% (inactive)

**Q.** Which “viability change, negative = cytotoxic” value does the source give for `CC(C)CCCC(C)N` (stereo unspecified) here?
**A.** 8.74% (inactive)

**Q.** Which “viability change, negative = cytotoxic” value does the source give for `N=C(N)c1ccccc1` here?
**A.** 2.46% (inactive)

**Q.** Which “viability change, negative = cytotoxic” value does the source give for `NCCc1cnc[nH]1` here?
**A.** 0.567% (inactive)

**Q.** With `COc1c(N2C[C@@H]3CCCN[C@@H]3C2)c(F)cc2c(=O)c(C(=O)O)cn(C3CC3)c12` as the molecule, how does the Potency read?
**A.** inactive

**Q.** For `CCO/C([O-])=N/c1c[n+](N2CCOCC2)no1`, which “viability change, negative = cytotoxic” value is on record?
**A.** 22.6% [at 32.5 µM] (inactive)

**Q.** Which “viability change, negative = cytotoxic” value does the source give for `O=C1CC2CC1C1CCCC21` (stereo unspecified) here?
**A.** 5.65% (inactive)

**Q.** Which “viability change, negative = cytotoxic” value does the source give for `NS(=O)(=O)c1cc(C(=O)O)cc(N2CCCC2)c1Oc1ccccc1` here?
**A.** -2.62% [at 32.5 µM] (inactive)

**Q.** With `Brc1c(NC2=NCCN2)ccc2nccnc12` as the molecule, how does the “viability change, negative = cytotoxic” value read?
**A.** -3.65% (inactive)

**Q.** For `CCn1ccnc1CC1COc2ccccc2O1` (stereo unspecified), which “viability change, negative = cytotoxic” value is on record?
**A.** 1.11% (inactive)

**Q.** For `C=C[Si](OC(=C)C)(OC(=C)C)OC(=C)C`, which “viability change, negative = cytotoxic” value is on record?
**A.** -0.639% (inactive)

**Q.** With `CCCCCCCCS(=O)(=O)Cl` as the molecule, how does the “viability change, negative = cytotoxic” value read?
**A.** 9.65% [at 95 µM] (inactive)

**Q.** For `CCOC(=O)[C@H](CCc1ccccc1)N[C@@H](C)C(=O)N1[C@H](C(=O)O)C[C@@H]2CCC[C@@H]21`, which “viability change, negative = cytotoxic” value is on record?
**A.** -8.28% (inactive)

**Q.** Which “viability change, negative = cytotoxic” value does the source give for `C=C(C)CS(=O)(=O)O` here?
**A.** 6.51% (inactive)

**Q.** For `CCN(CC)CCOCCOC(=O)C1(c2ccccc2)CCCC1`, which “viability change, negative = cytotoxic” value is on record?
**A.** -20.1% (inactive)

**Q.** With `O=C[C@H](O)[C@@H](O)[C@H](O)[C@H](O)CO` as the molecule, how does the Potency read?
**A.** inactive

**Q.** For `Nc1nc2c(ncn2COC(CO)CO)c(=O)[nH]1`, which “viability change, negative = cytotoxic” value is on record?
**A.** 9.99% [at 32.5 µM] (inactive)

**Q.** For `C1CN(CCOCCN2CCOCC2)CCO1`, which “viability change, negative = cytotoxic” value is on record?
**A.** -0.793% (inactive)

**Q.** With `CN1CC(=O)NC1=N` as the molecule, how does the “viability change, negative = cytotoxic” value read?
**A.** 7.38% (inactive)

**Q.** For `CN(C)CCCN1c2ccccc2CCc2ccc(Cl)cc21`, which Potency is on record?
**A.** 48.6 µM (active)

**Q.** Which “viability change, negative = cytotoxic” value does the source give for `CCOc1ccc(C(=O)OCCN(CC)CC)cc1` here?
**A.** -5.41% (inactive)

**Q.** With `Cc1cccn2c(=O)c(-c3nnn[nH]3)cnc12` as the molecule, how does the “viability change, negative = cytotoxic” value read?
**A.** 0.749% (inactive)

**Q.** For `C1OCOCO1`, which “viability change, negative = cytotoxic” value is on record?
**A.** 2.07% [at 95 µM] (inactive)

**Q.** With `NC(=O)c1cn(Cc2c(F)cccc2F)nn1` as the molecule, how does the “viability change, negative = cytotoxic” value read?
**A.** -4.17% (inactive)

**Q.** Which “viability change, negative = cytotoxic” value does the source give for `C=CCCCCCCCCC=O` here?
**A.** 0.0748% (inactive)
